Where a name gives a salt, the structure may show the parent alone. Unmarked numbers belong to inactive results.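 Rule for the calls: active = log2 fold change beyond 2 SD from the library mean after excluding viability outliers; inactive = within 2 SD.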
Target: PARP1 L713F-nLuc biosensor (HCT116) (UniProt P09874)
Experiment: PARP1 L713F-nLuc/akaLuc ratio relative to DMSO control (biosensor stabilization) (fold change); higher = more PARP1 biosensor stabilization (target engagement / stabilizer), active = hit call of the paper
Details: stock concentration (mM; final µM = stock mM x 1): 10; 24 h

PARP1 L713F-nLuc biosensor (HCT116), sequence (P09874 whole entry L713F, looked up): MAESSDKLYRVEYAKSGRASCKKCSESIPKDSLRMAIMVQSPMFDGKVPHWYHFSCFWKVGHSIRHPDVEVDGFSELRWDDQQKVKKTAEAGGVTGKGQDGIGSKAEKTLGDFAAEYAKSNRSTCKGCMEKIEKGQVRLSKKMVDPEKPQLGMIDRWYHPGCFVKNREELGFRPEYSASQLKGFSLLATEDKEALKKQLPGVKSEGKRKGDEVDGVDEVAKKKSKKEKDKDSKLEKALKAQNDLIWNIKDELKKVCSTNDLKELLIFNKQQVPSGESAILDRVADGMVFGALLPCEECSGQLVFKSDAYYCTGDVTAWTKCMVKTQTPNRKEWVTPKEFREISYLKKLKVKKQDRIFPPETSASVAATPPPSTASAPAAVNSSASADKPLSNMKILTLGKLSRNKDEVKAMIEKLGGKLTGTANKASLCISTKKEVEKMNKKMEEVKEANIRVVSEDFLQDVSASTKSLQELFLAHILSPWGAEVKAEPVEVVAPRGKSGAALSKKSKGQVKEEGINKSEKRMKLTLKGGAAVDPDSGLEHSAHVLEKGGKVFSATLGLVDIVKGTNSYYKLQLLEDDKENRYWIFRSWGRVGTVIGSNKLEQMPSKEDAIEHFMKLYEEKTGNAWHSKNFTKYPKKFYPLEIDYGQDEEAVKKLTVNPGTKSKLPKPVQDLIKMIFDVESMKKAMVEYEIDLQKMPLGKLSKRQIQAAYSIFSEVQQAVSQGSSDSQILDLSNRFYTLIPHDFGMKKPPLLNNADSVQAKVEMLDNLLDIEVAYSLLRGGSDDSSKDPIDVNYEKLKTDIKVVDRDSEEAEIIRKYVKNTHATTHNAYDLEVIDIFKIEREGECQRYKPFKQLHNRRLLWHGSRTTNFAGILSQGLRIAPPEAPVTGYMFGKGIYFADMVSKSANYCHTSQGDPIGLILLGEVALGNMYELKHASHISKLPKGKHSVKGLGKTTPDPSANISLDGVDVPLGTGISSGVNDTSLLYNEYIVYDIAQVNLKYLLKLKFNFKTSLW

SMILES	PARP1 L713F-nLuc/akaLuc ratio
Cc1ccc(C(=O)Nc2ccc(S(=O)(=O)O)c3cc(S(=O)(=O)O)cc(S(=O)(=O)O)c23)cc1NC(=O)c1cccc(NC(=O)Nc2cccc(C(=O)Nc3cc(C(=O)Nc4ccc(S(=O)(=O)O)c5cc(S(=O)(=O)O)cc(S(=O)(=O)O)c45)ccc3C)c2)c1 [Suramin (sodium salt)]	0.738
O=C(O)Cn1nnc(-c2ccc(CN(CCCCOc3ccc(CN4CCCC4)cc3)CCc3ccccc3)cc2)n1 [TH1834 (dihydrochloride)]	1.29
FC(F)(F)c1ccc(CNc2ccc(Cc3c[nH]c4ncc(Cl)cc34)cn2)cn1 [Pexidartinib (PLX3397)]	0.69
N#CCC1(n2cc(-c3ncnc4[nH]ccc34)cn2)CN(C2CCN(C(=O)c3ccnc(C(F)(F)F)c3F)CC2)C1 [Itacitinib adipate]	1.05
NC(=O)c1cccc2cn(-c3ccc([C@@H]4CCCNC4)cc3)nc12 [Niraparib (tosylate)]	7.76 (active)
COc1cc2c(Oc3ccc4[nH]c(C)cc4c3F)ncnc2cc1OCCCN1CCCC1 [Cediranib (AZD2171)]	1.46
Nc1cccc(Nc2ncc(-c3ccc(Cl)cc3)o2)c1	0.952
O=C1CCc2c(ccc3ccccc23)O1 [Splitomicin]	0.895
CS(=O)(=O)c1ccc(-c2cnc(N)c(C(=O)Nc3ccccc3)n2)cc1	1.46
CCS(=O)(=O)N1CCC([C@@H](C)n2c(C)c(C(=O)NCc3c(OC)cc(C)[nH]c3=O)c3ccccc32)CC1 (racemic) [CPI-169 (racemate)]	1.12
CC(C)(C)c1nc(-c2cccc(NS(=O)(=O)c3c(F)cccc3F)c2F)c(-c2ccnc(N)n2)s1	0.885
O=C(/C=C\n1cnc(-c2cc(C(F)(F)F)cc(C(F)(F)F)c2)n1)NNc1ccccn1 [Verdinexor (KPT-335)]	0.35
CC1(C)CNc2cc(NC(=O)c3cccnc3NCc3ccncc3)ccc21 [Motesanib Diphosphate (AMG-706)]	1.5
CNC(=O)N1N=C(c2ccc(N3CCN(C)CC3)cc2)c2cc(OC)c(OC)cc2C[C@H]1C	1.27
OC(COc1ccc(C(F)(F)F)cc1)CN(Cc1ccccc1)Cc1ccccc1 (stereo not given)	1.03
CN1CCC(COc2cnc(-c3cccc(Cn4nc(-c5cccc(C#N)c5)ccc4=O)c3)nc2)CC1	0.968
Cc1ccc(=O)n(-c2ccccc2)c1 [Pirfenidone]	0.824
Nc1nc2[nH]cnc2c(=S)[nH]1 [Thioguanine]	1.03
O=C(c1ccc(Cl)cc1Cl)n1nnc2ccccc21	0.91
O=c1[nH]c(=S)[nH]c(-c2ccccc2)c1Cc1c(O)ccc2ccccc12 [Cambinol]	0.684
CC1(C)C(=O)NC2=C1C(=O)C(=O)c1ccccc12	0.888
CO[C@H]1C[C@@H]2CC[C@@H](C)[C@@](O)(O2)C(=O)C(=O)N2CCCC[C@H]2C(=O)O[C@H]([C@H](C)C[C@@H]2CC[C@@H](OP(C)(C)=O)[C@H](OC)C2)CC(=O)[C@H](C)/C=C(\C)[C@@H](O)[C@@H](OC)C(=O)[C@H](C)C[C@H](C)/C=C/C=C/C=C/1C [Ridaforolimus (Deforolimus, MK-8669)]	1.7
CNc1nc(-c2ccc3c(N)n[nH]c3c2)cc(N2C[C@@H](C(=O)NC3CCCCC3)CC[C@H]2C)n1	0.434
CCCOc1ccn2c(C(C)=O)cc(-c3ccccc3S(C)(=O)=O)c2c1	0.733
CCCCCC1CC1CC1CC1CCCCCCCC(=O)OC (stereo not given)	1
CCOC(=O)CCNc1cc(N2CCc3ccccc3CC2)nc(-c2ccccn2)n1	0.586
Clc1ccc(C(c2ccccc2Cl)C(Cl)Cl)cc1 (stereo not given) [Mitotane]	0.67
N#Cc1ccc(COC[C@H]2O[C@@H](n3c(NCc4ccc(Cl)c(Cl)c4)nc4c(N)ncnc43)[C@H](O)[C@@H]2O)cc1	0.717
O=C(NNS(=O)(=O)c1ccccc1)c1cc(-c2ccnnc2)ccc1F	1.16
Cn1ncc(Cl)c1-c1cc(C(=O)N[C@H](CN)Cc2cccc(F)c2)sc1Cl [Afuresertib]	1.63

From the supplement of paper PMC11624193, “Coupling cellular drug-target engagement to downstream pharmacology with CeTEAM” (Nature Communications, 2024)
